Measurements taken from PubChem BioAssay (Tox21).
Where “and” joins values, the source holds several entries; their conditions need not be identical. Equal entries are not always repeated. Results filed as inconclusive are left out. Calls of active or inactive are those of the source. The call rests on the fitted dose curve; in most records, active means well fitted cell-killing curve with a large enough effect in the repeat runs; inconclusive means weak or mixed curves; inactive means no such curve, though single readings can be large or run the other way.

Test: qHTS assay to identify small molecule antagonists of the androgen receptor (AR) signaling pathway - cell viability counter screen (AID 743033; further: nearly all actives have a fitted effect of over 45% in size)
Settings: AR-bla HEK293 viability, CellTiter-Glo luminescence, 16 h; series mostly up to 58.5 µM; activity change, negative = cytotoxicity: at the top concentration
Source text: National Center for Advancing Translational Sciences [NCATS]
NIH Chemical Genomics Center [NCGC]
U.S. Environmental Protection Agency [EPA]
National Institutes of Environmental Health Sciences [NIEHS]
National Toxicology Program [NTP]
U.S. Food and Drug Administration [FDA]
Androgen receptor (AR), a nuclear hormone receptor, plays a critical role in AR-dependent prostate cancer and other androgen related diseases. Endocrine disrupting chemicals (EDCs) and their interactions with steroid hormone receptors like AR may cause disruption of normal endocrine function as well as interfere with metabolic homeostasis, reproduction, developmental and behavioral functions. To identify the compounds that inhibit AR signaling, GeneBLAzer AR-UAS-bla-GripTite cell line (Invitrogen, Carlsbad, CA, USA) containing a beta-lactamase reporter gene under control of an Upstream Activator Sequence (UAS) stably integrated into HEK293 cells was used to screen the Tox21 10K compound library. The cytotoxicity of the Tox21 compound library against the AR-bla cell line was tested in parallel by measuring the cell viability using CellTiter-Glo assay in the same wells.
Tox21 Assay Protocol Summary:
AR-bla cells were dispensed at 2,000 cells/5 uL of assay medium per well into black wall/clear-bottom 1536-well plates using a Multidrop Combi (ThermoFisher Scientific, Waltham, MA) dispenser. After the assay plates were incubated at a 37C and 5% CO2 for 4 hr, 23 nL of compounds dissolved in DMSO, positive controls or DMSO only was transferred to the assay plate by a Pintool station (Kalypsys, San Diego, CA), followed by addition of 1 uL of agonist (R1881) in culture medium using a Bioraptr Flying Reagent Dispenser (FRD) workstation (Beckman Coulter, Indianapolis, IN, USA). The plates were incubated at a 37C and 5% CO2 for 16 h. After 1 uL of LiveBLAzerTM B/G FRET substrate was added using a Bioraptr FRD, the plates were incubated at room temperature for 2 h and fluorescence intensity was measured by an Envision plate reader (PerkinElmer, Shelton, CT). For cell viability readout that measures cytotoxicity, 4 ul/well of CellTiter-Glo reagent was added into the assay plates using a Bioraptr FRD. After 30 min incubation at room temperature, the luminescence intensity in the plates was measured using a ViewLux (PerkinElmer) plate reader.
On the % scale 0 is the no-effect control and ±100 the full control effect; potency means the concentration at half of the fitted maximal effect.

| SMILES | activity change, negative = cytotoxicity | Potency |
| --- | --- | --- |
| NC(=O)C(=O)N/N=C/c1ccc([N+](=O)[O-])o1 | -29.5% (inactive) |  |
| Cc1oc(-c2ccccc2)nc1CCOc1ccc(C[C@H](Nc2ccccc2C(=O)c2ccccc2)C(=O)O)cc1 | -15.6% (inactive) |  |
| CN1[C@@H]2CC[C@H]1CC(OC(=O)C(CO)c1ccccc1)C2 (stereo not given in full) |  | inactive |
| CCCC(CC)CCCCCCCN (stereo not given) | 1.13% [at 78.9 µM] (inactive) |  |
| CN(C)c1ccc(N=Nc2ccccc2C(=O)O)cc1 | -15.1% (inactive) |  |
| CCCCCCCCCCCC(=O)N(CC)CC | -6.32% (inactive) |  |
| C=C(c1ccc(C(=O)O)cc1)c1cc2c(cc1C)C(C)(C)CCC2(C)C |  | inactive |
| NCCCCCCNCCCCCCN | 0.852% (inactive) |  |
| CCCOc1sc(C(=O)N2CCC(c3cc(CN)ccc3F)CC2)c(C)c1Br |  | 20 µM (active) |
| O=C1OC(=O)c2cccc3cccc1c23 | -8.64% [at 78.9 µM] (inactive) |  |
| CC(C)(C)CC(C)(C)c1ccccc1O |  | 39.1 µM (active) |
| COc1cc(C(=O)NS(=O)(=O)c2ccccc2C)ccc1Cc1cn(C)c2ccc(NC(=O)OC3CCCC3)cc12 | 2.45% (inactive) |  |
| C(=C/c1ccccc1)/c1ccccc1 | 0.0837% [at 78.9 µM] (inactive) |  |
| C=CC(=O)OCCC#N | 9.73% [at 78.9 µM] (inactive) |  |
| COC(=O)[C@]1(C)CCC[C@@]2(C)[C@H]1CC=C1C=C(C(C)C)CC[C@@H]12 | -14.2% (inactive) |  |
| O=C1NCCN1CCN1CCC(c2cn(-c3ccc(F)cc3)c3ccc(Cl)cc23)CC1 |  | 16.9 µM (active) and 21.3 µM (active) |
| O=C1OC(OC(=O)c2cccnc2Nc2cccc(C(F)(F)F)c2)c2ccccc21 (stereo not given) | 3.3% (inactive) |  |
| O=C(O)CC(=O)O | 4.09% (inactive) |  |
| CC(CN(C)C)CN1c2ccccc2CCc2ccccc21 (stereo not given) | -4.91% [at 27 µM] (inactive) |  |
| O=C1NCN(c2ccccc2)C12CCN(CCCC(c1ccc(F)cc1)c1ccc(F)cc1)CC2 | 2.52% (inactive) |  |

| SMILES | activity change, negative = cytotoxicity | Potency |
| --- | --- | --- |
| CCCCCCCCCCCCOC(=O)c1cc(O)c(O)c(O)c1 |  | 54.9 µM (active) |
| CCCCC(CC)COC(=O)c1ccc(O)cc1 (stereo not given) |  | inactive |
| N[C@@H](CSSC[C@H](N)C(=O)O)C(=O)O | 15.5% (inactive) |  |
| CCN1CCN(c2cc(-c3ccc(F)cc3)c3c(n2)CCCCCC3)CC1 | -24.2% (inactive) |  |
| CCC(C)(C)c1cc(O)c(C(C)(C)CC)cc1O | -9.71% (inactive) |  |
| CC(C)(C)c1cc(/C=C2\SC(=N)NC2=O)cc(C(C)(C)C)c1O |  | 49 µM (active) |
| Cc1nc(Nc2ncc(C(=O)Nc3c(C)cccc3Cl)s2)cc(N2CCN(CCO)CC2)n1 | -5.09% (inactive) |  |
| CC(=O)Oc1ccc(C2(c3ccc(OC(C)=O)cc3)Oc3ccccc3NC2=O)cc1 | -0.495% (inactive) |  |
| COC(=O)NCCC[Si](OC)(OC)OC | -16.6% (inactive) |  |
| Cc1occc1SSc1ccoc1C | -12.1% (inactive) |  |
| Brc1ccccc1-c1ccccc1 | -25.3% (inactive) |  |
| C[Si](C)(C)Cl | 0.0383% (inactive) |  |
| O=C(O)c1cccc(Cl)n1 | 5.83% (inactive) |  |
| CCN=c1cc2oc3cc(NCC)c(C)cc3c(-c3ccccc3C(=O)OCC)c-2cc1C |  | 689 nM (active) and 1.23 µM (active) |
| Cc1ccc(N)cc1O | -11.7% (inactive) |  |
| CCN(CC)CCSC(=O)C(c1ccccc1)c1ccccc1 |  | inactive |
| CC(C)(c1cc(Br)c(O)c(Br)c1)c1cc(Br)c(O)c(Br)c1 |  | 54.8 µM (active) |
| CCCCCCCCCCOCC(O)CN (stereo not given) | -29.2% (inactive) |  |
| Clc1ccc(C(Cn2ccnc2)OCc2ccsc2Cl)c(Cl)c1 (stereo not given) |  | 26.8 µM (active) |
| NCCCC(O)(P(=O)(O)O)P(=O)(O)O | -0.856% (inactive) |  |
